Sampled rows, rich in hits. Any-hit rate of the full collection: about 19%.
DT40 TDP1 no CPT: qHTS for Inhibitors of human tyrosyl-DNA phosphodiesterase 1 (TDP1): qHTS in cells in absence of CPT | AID 686978, 2013 | hit rate 15% among 420,000 | DT40 Tdp1-/- hTDP1 cells, no CPT, ATP luminescence, 48 h | Potency, µM (top dose mostly 46.2 µM), most hits filed as inhibitors; also: nearly all actives have a fitted effect of over 55% in size
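Growth kinetics read by CellTiter-Glo luminescence after ≥48 hr at 37 °C. Cells: DT40 Tdp1-/- stably carrying human TDP1, 400 per well, compound exposure in the absence of CPT (DMSO vehicle).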
IL1B secr inh: inflammasome signaling inhibition, IL-1 beta readout; THP-1 LPS/ATP IL-1B secretion, AlphaLISA, 16 h; hits give low values; activity change, % at 57.5 µM; hit rate 4.7% among 360,000; AID 743279; in the data active = activity change below about -50%; inconclusive = mostly about -30% to -49%
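THP-1 cells pretreated 1 hr with compounds (up to 57.5 uM final), then stimulated with LPS (250 ng/mL final) plus ATP (1.25 mM final); secreted IL-1B measured by AlphaLISA after 16 hr, decreased signal indicating inhibition.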
ELG1 DNA repair: inhibitors of ELG1-dependent DNA repair in HEK293T cells | hit rate 2.3% among 330,000 | AID 504467 | Potency, µM (top dose mostly 46.1 µM), usual class: inhibitors | HEK293T ELG1-luciferase reporter, luminescence, 16 h; DNA damage induced by 5-fluorouridine; also: nearly all actives have a fitted effect of over 55% in size
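DMSO vehicle served as the neutral condition. Each well held 2,000 cells given 5-fluorouridine plus compound; after 16 hr at 37 °C/5% CO2, ONE-Glo was added and luciferase measured 30 min later.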
HT1080 IDH1KD tx: kills HT-1080 cells with IDH1 knockdown | hit rate 2% among 360,000 | HT-1080 IDH1 knockdown viability, ATP luminescence, 48 h | Potency, µM (series often up to 46.1 µM), most hits filed as cytotoxic
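Using the IDH1-knockdown HT-1080 line run in the same batch and compound series as the NT line, viability after 48 h at 37 °C was determined by CellTiter-Glo luminescence and expressed as % activity.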
HT1080-NT tox: kills 2HG-producing HT-1080-NT fibrosarcoma cells. hit rate 1.6% among 360,000. Potency, µM (doses to about 46.1 µM), most hits filed as cytotoxic. HT-1080-NT fibrosarcoma viability, CellTiter-Glo ATP luminescence, 48 h. AID 686970;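 also: NT is the 2HG producing partner of a matched IDH1 knockdown line; nearly all actives have a fitted effect of over 55% in size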
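HT-1080-NT fibrosarcoma cells (2HG-overproducing), 750 cells/well in RPMI with 5% FBS, dosed after 2 h and incubated 48 h at 37C. CellTiter-Glo luminescence normalized to DMSO and no-cell wells; concentration-response curves fitted and classed.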
TDP1 cell CPT: DT40-hTDP1 cell growth loss with CPT; chicken DT40 Tdp1-/-;hTDP1 cells + 20 nM CPT, ATP luminescence, 48 h; Potency, µM (series often up to 46.2 µM), usual class: inhibitors; hit rate 12% among 420,000; AID 686979; also: nearly all actives have a fitted effect of over 55% in size
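Chicken DT40 Tdp1-/- cells complemented with human TDP1, 400 cells/well, exposed to compounds plus 20 nM camptothecin for at least 48 h at 37 C; viability read as ATP content by CellTiter-Glo luminescence.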
Large screens that a line does not name were inactive. Unless noted, calls follow the shape of the dose curve; as a rule, active = well fitted curve in the direction sought with a large enough effect; inconclusive = small, poorly fitted or top-dose-only effect, or another doubt; inactive = no such curve, though single readings can be large; an effect the other way counts as inactive or inconclusive.

CC1CC(C)CN(C(=O)c2ccc3ncsc3c2)C1 (stereo not drawn)	none
C/C(Cl)=C\Cn1c(O)c(N=NC(N)=S)c2cc(Br)ccc21	DT40 TDP1 no CPT 1.6µM, HT1080 IDH1KD tx inconclusive, HT1080-NT tox inconclusive, TDP1 cell CPT 1.3µM
CN1CCc2c(sc(/N=C/c3c[nH]c4ccccc34)c2C(N)=O)C1	DT40 TDP1 no CPT 16µM, IL1B secr inh inconclusive
COC(=O)c1cccc(S(=O)(=O)N(Cc2ccco2)Cc2cc3cc(OC)c(OC)cc3[nH]c2=O)c1	ELG1 DNA repair 23µM, TDP1 cell CPT inconclusive
O=C(CN1CCN(C(=O)c2ccc(-c3nc4ccccc4s3)o2)CC1)Nc1ccc(F)cc1	DT40 TDP1 no CPT 26µM, ELG1 DNA repair inconclusive, TDP1 cell CPT inconclusive
COc1ccc(CN(C(=S)Nc2ccccc2)C2CC(=O)N(c3ccc(Cl)cc3)C2=O)cc1 (stereo not drawn)	ELG1 DNA repair inconclusive, HT1080 IDH1KD tx inconclusive, HT1080-NT tox 12µM, TDP1 cell CPT inconclusive
CCOC(=O)Cn1nnnc1C(CC)N(Cc1ccccc1)Cc1cc2cc(C)ccc2[nH]c1=O (stereo not drawn)	TDP1 cell CPT inconclusive
COc1ccc(/C=C/C(=O)c2cccs2)c(OC)c1	DT40 TDP1 no CPT 2.4µM, TDP1 cell CPT 1.1µM (no result: IL1B secr inh, ELG1 DNA repair, HT1080 IDH1KD tx, HT1080-NT tox)
O=C(NC1CCN(Cc2ccccc2)CC1)c1cc(S(=O)(=O)N2CCOCC2)ccc1Cl	TDP1 cell CPT inconclusive (no result: ELG1 DNA repair)
COCCCNC(NC(=O)c1ccc(Cl)cc1)C(Cl)(Cl)Cl (stereo not drawn)	DT40 TDP1 no CPT 16µM, TDP1 cell CPT inconclusive
NCCNS(=O)(=O)c1cccc2cnccc12	DT40 TDP1 no CPT 18µM, TDP1 cell CPT 27µM (no result: IL1B secr inh, ELG1 DNA repair, HT1080 IDH1KD tx, HT1080-NT tox)
Cc1cccc(C)c1NC(=O)Nc1csc2c1CCCC2	none (no result: IL1B secr inh, ELG1 DNA repair, HT1080 IDH1KD tx, HT1080-NT tox)
CCn1c(SCc2nc(-c3ccccc3)no2)nnc1-c1ccco1	DT40 TDP1 no CPT inconclusive
CCOC(=O)c1[nH]cnc1C(=O)Nc1ccc(F)cc1	none
Cc1cc(F)ccc1S(=O)(=O)N1CCCOC1CNC(=O)C(=O)NC1CCCC1 (stereo not drawn)	none
COc1ccc(-c2sc3cc(OC)c(OC)cc3c2-c2ccc(O)cc2)cc1	DT40 TDP1 no CPT inconclusive, IL1B secr inh -54, ELG1 DNA repair inconclusive, HT1080 IDH1KD tx inconclusive, HT1080-NT tox inconclusive, TDP1 cell CPT inconclusive
Cc1ccc(O)c(NC(=O)CCSc2nc(-c3ccco3)cc(C(F)(F)F)n2)c1	DT40 TDP1 no CPT 18.4µM, TDP1 cell CPT inconclusive (no result: IL1B secr inh, ELG1 DNA repair, HT1080 IDH1KD tx, HT1080-NT tox)
CN1/C(=C\C(=O)COc2ccc3c(c2)OCO3)C(C)(C)c2ccccc21	DT40 TDP1 no CPT 8.2µM, IL1B secr inh -78, TDP1 cell CPT 8.2µM
Cc1nc([N+](=O)[O-])c(Br)n1CC(=O)c1ccc(Cl)cc1	DT40 TDP1 no CPT 7.3µM, IL1B secr inh -116, HT1080 IDH1KD tx 18µM, HT1080-NT tox inconclusive, TDP1 cell CPT 8.2µM
CCc1ccc(N2CC(C(=O)OCc3nc4ccsc4c(=O)[nH]3)CC2=O)cc1 (stereo not drawn)	none
c1cncc(CSc2nnc(-c3cccnc3)n2Cc2ccco2)c1	none (no result: DT40 TDP1 no CPT, IL1B secr inh, HT1080 IDH1KD tx, HT1080-NT tox, TDP1 cell CPT)
COc1ccc(OCC(O)CN2C(=O)c3ccccc3C2=O)cc1 (stereo not drawn)	HT1080-NT tox inconclusive
COc1ccc(/C=N/NC(N)=S)cc1	DT40 TDP1 no CPT inconclusive, ELG1 DNA repair inconclusive, HT1080-NT tox inconclusive, TDP1 cell CPT inconclusive
COc1cccc(C(=O)Oc2cc3c4c(c2)C(C)=CC(C)(C)N4C(=O)C3=O)c1	DT40 TDP1 no CPT 3.7µM, ELG1 DNA repair inconclusive, HT1080 IDH1KD tx 4.5µM, HT1080-NT tox 7.1µM, TDP1 cell CPT 3.7µM
CCC1(C2CCN(C(=O)c3ccccc3Cl)CC2)NC(=O)N(CCc2scnc2C)C1=O (stereo not drawn)	none (no result: IL1B secr inh, ELG1 DNA repair, HT1080 IDH1KD tx, HT1080-NT tox)
CC(=O)N1CCN(c2ccc([N+](=O)[O-])c(-n3nc(C)cc3C)c2)CC1	none
